This note sets out measurements from ChEMBL document CHEMBL3988442, “University of Dundee, Small-Polar-MMV Screening Library” (2021).

SMILES strings stand for the structures.

This test has as its target T1, Aspartate--tRNA(Asp/Asn) ligase (Mycobacterium tuberculosis (strain ATCC 25618 / H37Rv)) (UniProt P9WFW3).
T1 sequence (whole entry): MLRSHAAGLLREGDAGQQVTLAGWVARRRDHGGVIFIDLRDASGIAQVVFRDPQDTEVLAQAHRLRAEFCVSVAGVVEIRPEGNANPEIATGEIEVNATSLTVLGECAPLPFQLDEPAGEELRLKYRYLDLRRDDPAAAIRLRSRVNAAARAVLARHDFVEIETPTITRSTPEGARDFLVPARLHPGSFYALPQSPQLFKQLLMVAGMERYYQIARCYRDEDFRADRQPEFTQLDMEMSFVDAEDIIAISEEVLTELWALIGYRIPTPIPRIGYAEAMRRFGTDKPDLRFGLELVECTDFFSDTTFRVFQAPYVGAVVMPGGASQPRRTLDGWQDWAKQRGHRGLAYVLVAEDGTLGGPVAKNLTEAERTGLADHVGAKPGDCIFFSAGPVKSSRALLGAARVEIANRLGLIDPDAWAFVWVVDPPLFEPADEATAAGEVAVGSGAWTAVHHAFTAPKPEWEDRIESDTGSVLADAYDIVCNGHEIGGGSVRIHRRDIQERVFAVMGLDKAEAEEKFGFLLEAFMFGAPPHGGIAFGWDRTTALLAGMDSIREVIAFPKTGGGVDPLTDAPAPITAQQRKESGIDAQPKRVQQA
In words: Assay for Asp RNA synthetase-1 from Mycobacterium tuberculosis. As to conditions: 30 µM. On the set-up: scale not given: in the data most compounds retested in dose-response had high values. The class given is functional.
Take `CN(C)[C@H]1CCCCN(C(=O)CCc2csc(N)n2)C1`: the Percent Effect is -1.18%.
Next, `N#CC1(C(=O)N2CCN(Cc3ccon3)CC2)CCC1`: -1.89%.
As for `O=C(NCCn1ccnc1)N1CCCC1c1ccsc1` (stereo not given), the Percent Effect is -7.57%.
Consider `CC(c1ccc(Cl)cc1)N1CCN(CCS(C)(=O)=O)CC1` (stereo not given), for which the Percent Effect is -1.84%.
Next, `O=C(NCC(Cc1cccc(F)c1)N1CCCC1=O)c1cnccn1` (stereo not given): -5.12%; `CCc1ccc(C2CCCCCN2Cc2nc(CCOC)no2)o1` (stereo not given): 10.6%.
Turning to `Cn1cnnc1CNC(=O)Nc1cc(C(F)(F)F)c[nH]c1=O`, the Percent Effect came out at 1.79%.
Take `CCc1cccc(N2CCC(NC(=O)c3ccc(=O)[nH]n3)CC2)c1`: the Percent Effect was found to be 3.83%.
The figure for `CCc1nc(CN2CCCC(NCc3nnc(C4CC4)o3)C2)no1` (stereo not given) is -2.05%; for `Cc1cc(CNC(=O)C2CCCCN2C(=O)OC(C)(C)C)no1` (stereo not given) it is 0.607%.
As to `CCn1ccnc1CN1CCC(CNC(=O)c2ccc(C)nc2)C1` (stereo not given), the Percent Effect was -0.565%.
Next, `Cc1cccc(N2CCC(NC(=O)CCCc3cccs3)CC2)n1`: 8.77%; `CN(Cc1ccccc1F)C(=O)CS(=O)(=O)Cc1ccc(Cl)c(Cl)c1`: 2.16%.
With `Cc1ncsc1CN1C[C@H](C(=O)N2CCCO2)[C@@H]2CCO[C@@H]2C1`, the Percent Effect was -1.48%.
The figure for `CC(C)c1nnc2n1CCN(C(=O)CN1CCc3sccc3C1)C2` is -0.1%; for `Cc1ccccc1Oc1ncccc1CNS(C)(=O)=O` it is -3.12%.
The figure for `CC(C)c1cc(NC(=O)CN2CCC(N3CCNC3=O)CC2)on1` is 0.0463%; for `CCOC(CC)C(=O)NCCC(=O)N1CCN(c2ccccn2)CC1` (stereo not given) it is 2.61%.
Next, `Cc1cnn(CC2CN(CC(=O)Nc3nnc(C)s3)CCO2)c1` (stereo not given): -4.68%; `Cc1cnn(CC2CCCCN2Cc2cc(C)on2)c1` (stereo not given): -5.5%.
Take `Cc1nc(COC[C@@H]2CC[C@H]3[C@H](CCN3S(C)(=O)=O)O2)cs1`: the Percent Effect was determined as 6.16%.
As for `O=S1(=O)N=C(SCc2ccc(Cl)cc2)Nc2ccc(F)cc21`, the Percent Effect was -0.189%.
Turning to `O=C([C@H]1CCCO1)N1CCc2ncnc(NC3CC3)c2CC1`, the Percent Effect worked out at 2.52%.
Next, `Cc1cnn(CC2CCCN2CC(=O)N(C)CCC#N)c1` (stereo not given): -0.546%.
Next, `COc1ccccc1C(O)CNC(=O)NCc1cccnc1OC` (stereo not given): -0.742%; `CC[C@@]1(O)CCN(C(=O)c2ccsc2)C[C@H]1O`: -4.99%.
The figure for `NC(=O)COc1ccc(CNCc2ccc(F)c(F)c2)cc1` is -1.73%; for `CN(C)CC(=O)N1CCCC2(CCC(=O)N(CCc3c[nH]cn3)C2)C1` (stereo not given) it is 0.773%.
Take `Cc1ccc(CCC(=O)N2CCCC(n3cncn3)C2)c(C)c1` (stereo not given): the Percent Effect is -4.98%.
Next, `Cc1nc2ccccc2c(=O)n1CCC(=O)N1CCSCC1`: 1.9%; `c1ccc(-n2nnnc2CN2CCCC(Cn3cncn3)C2)cc1` (stereo not given): 2.98%.
For `COc1cccc(CCC(=O)N2CCCCC2Cn2cccn2)c1` (stereo not given), the Percent Effect turned out to be 1.44%.
Next, `Cn1cc(C2CCCN2C(=O)CCCOCc2ccccc2)cn1` (stereo not given): -6.77%.
Turning to `COc1ccc(C(=O)NCCc2nnc3ccccn23)c(OC)c1`, the Percent Effect came out at 3.2%.
The figure for `Cn1ccc(C(=O)NC2CCN(c3ncccn3)CC2)cc1=O` is 4.84%; for `CC(C(=O)N1CCCC1)N1CCC(c2nccn2CC2CCC2)CC1` (stereo not given) it is -1.49%.
Regarding `Cc1[nH]ncc1C(=O)N1CCCC(c2cc(C(F)(F)F)[nH]n2)C1` (stereo not given), the Percent Effect came out at 0.845%.
As to `Cc1nc(C2CCCN(C(=O)Cn3ccccc3=O)C2)no1` (stereo not given), the Percent Effect is -1.54%.
As to `Cc1ccc2c(n1)N(CCn1cccn1)CCN(C(=O)NC1CC1)C2`, the Percent Effect is 0.917%.
Next, `Cc1[nH]ncc1C(=O)N1CCN(CC(O)C(C)(C)C)CC1` (stereo not given): 0.878%.
